BaF3 parental: reduces parental Ba/F3 cell viability, JAK2V617F counter-screen | 220,000 compounds, 1.1% hits | CellTiter-Glo ATP luminescence | inhibition, % at 5.6 µM | AID 1486;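 active = inhibition above a per-campaign cutoff, the mean inhibition of all tested compounds plus 3 SD, cut at about 27% in these data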;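 note: 0% = DMSO wells and 100% = JAK Inhibitor I control wells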
Ba/F3 V617F tox: loss of viability in JAK2V617F-driven Ba/F3 cells; 220,000 compounds, 1.1% hits; Ba/F3 EpoR-JAK2V617F viability, ATP luminescence; inhibition, % at 5.6 µM;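 active = inhibition above the campaign mean plus 3 SD over all tested compounds, cut at about 24% in these data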;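 note: cytokine-independent growth of Ba/F3 cells driven by EpoR plus mutant JAK2; 0% = DMSO-treated cells and 100% = JAK inhibitor I control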
IEC-6 cytotox: counter-screen for KLF5 inhibitors: cytotoxicity in IEC-6 cells. IEC-6 cytotoxicity, luminescence viability. inhibition, % at 5 µM. 290,000 compounds, 0.78% hits. AID 1825; in the data active = inhibition above about 22%;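 note: 0% = plate median of test compound wells and 100% = cytotoxic reference compound wells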
KLF5 inh: kruppel-like factor 5 inhibition | DLD-1 KLF5 promoter-luciferase reporter, luminescence | inhibition, % at 5 µM | 290,000 compounds, 0.23% hits | AID 1700;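 active = inhibition above a per-plate limit of that plate's mean compound inhibition plus 3 SD, cut at about 60% in these data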;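 note: 0% = DMSO wells and 100% = LY294002 at 200 µM; higher means less KLF5 promoter-driven luciferase light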
APP 5UTR inh: APP translation inhibition | SH-SY5Y APP 5'UTR-luciferase reporter, luminescence | inhibition, % at 2 µM | 190,000 compounds, 0.82% hits | AID 1285;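 active = inhibition above a set limit, derived from the sample mean plus 3 SD, cut at about 45% in these data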
Starred values were filed as active, the others as inactive. Rows were chosen to be rich in hits. Some 1.8% of all compounds tested hit in one or more screens of this group.

`Cc1ccc(-c2nc(NC(=O)c3nn(C)cc3[N+](=O)[O-])sc2C)cc1` gave BaF3 parental 80.9*, Ba/F3 V617F tox 77.2*, IEC-6 cytotox 15.8, KLF5 inh 20.4 and APP 5UTR inh 95.4*.
CNC(=O)c1ccc(S(=O)(=O)c2ccc(Cl)cc2)c(NC(C)=O)c1 was read as IEC-6 cytotox -1.4 and KLF5 inh -6.8.
For CC1(C)CC(N2CCCC2)=CC(=[N+]2CCCC2)C1 the results were BaF3 parental 68.6*, Ba/F3 V617F tox 79.2*, IEC-6 cytotox 16.2, KLF5 inh -7.6 and APP 5UTR inh 21.6.
For COc1ccccc1OCCSc1nc2ccccc2c(=O)[nH]1 the results were BaF3 parental 95.4*, Ba/F3 V617F tox 1.4, IEC-6 cytotox 2.6, KLF5 inh -36.0 and APP 5UTR inh -12.1.
For CC1(C)CC(N2CCN(Cc3ccccc3)CC2)=CC(=[N+]2CCCCC2)C1 the results were BaF3 parental 70.7*, Ba/F3 V617F tox 80.1*, IEC-6 cytotox 3.6 and KLF5 inh 10.5.
Screening Cc1ccc(C(=O)/C=C/C(=O)c2ccc(C)cc2)cc1 returned BaF3 parental 1.8, Ba/F3 V617F tox -5.7, IEC-6 cytotox -5.5, KLF5 inh -19.6 and APP 5UTR inh 66.5*.
`Clc1ccc(COc2cccc(CNCc3ccncc3)c2)cc1` gave BaF3 parental 38.1*, Ba/F3 V617F tox 4.7, IEC-6 cytotox 1.7, KLF5 inh -33.0 and APP 5UTR inh -0.1.
Screening COc1ccc(-c2cc(C(F)F)n3ncc(C(=O)N4CCc5ccccc54)c3n2)cc1 returned BaF3 parental 5.3, Ba/F3 V617F tox -1.2, IEC-6 cytotox -0.2, KLF5 inh 3.3 and APP 5UTR inh 86.9*.
`O=C(N/N=C/c1ccc2c(c1)OCO2)c1cc(-c2ccccc2Cl)nc2ccccc12` gave BaF3 parental 5.5, Ba/F3 V617F tox 3.2, IEC-6 cytotox 5.2, KLF5 inh -11.4 and APP 5UTR inh 4.8.
Screening Cc1[nH]n(-c2ccccc2)c(=O)c1/C=N/Nc1nncc(-c2ccccc2)n1 returned BaF3 parental 35.9*, Ba/F3 V617F tox 53.0*, IEC-6 cytotox -0.3, KLF5 inh 35.2 and APP 5UTR inh 81.7*.
`c1ccc(-c2nnsc2-c2ccccc2)cc1` gave IEC-6 cytotox 3.9 and KLF5 inh -18.6.
For O=C(Nc1nc(-c2ccccn2)cs1)c1ncc(Cl)c(Cl)c1Cl the results were BaF3 parental 7.0, Ba/F3 V617F tox -0.7, IEC-6 cytotox -5.4, KLF5 inh -8.2 and APP 5UTR inh -16.2.
O=C(Nc1cccs1)Nc1ccccc1Br was read as BaF3 parental 3.6, Ba/F3 V617F tox -2.6, IEC-6 cytotox 5.5, KLF5 inh -8.1 and APP 5UTR inh -47.8.
Screening Cc1ccc(OCC(=O)Nc2ccccc2C(=O)N2CCCC2)cc1 returned IEC-6 cytotox -0.7 and KLF5 inh -19.6.
For O=C(CN(C(=O)CCC(=O)Nc1ccccn1)c1cccc(F)c1)NCc1ccco1 the results were IEC-6 cytotox 7.5 and KLF5 inh -12.6.
N=c1ccn(Cc2ccc(F)cc2)cc1 was read as BaF3 parental 60.7*, Ba/F3 V617F tox 70.2*, IEC-6 cytotox -4.0 and KLF5 inh -7.2.
Cc1oc(-c2ccc(Cl)cc2)nc1CN1CCC(C(=O)NCc2cccnc2)CC1 was read as BaF3 parental 4.0, Ba/F3 V617F tox 3.9, IEC-6 cytotox 4.6, KLF5 inh -8.4 and APP 5UTR inh 0.2.
For O=C(c1nnsc1S(=O)c1ccc(Cl)cc1)N1CCOCC1 (stereo not drawn) the results were BaF3 parental 39.9*, Ba/F3 V617F tox 89.9*, IEC-6 cytotox 13.5, KLF5 inh 14.2 and APP 5UTR inh 47.8*.
`COc1cccc(/C=N/Nc2cc(-n3nc(C)cc3-c3ccccc3)ncn2)c1O` gave BaF3 parental 7.4, Ba/F3 V617F tox 1.6, IEC-6 cytotox -5.5, KLF5 inh -37.6 and APP 5UTR inh 70.8*.
Cc1cc(NC(=O)COC(=O)COc2cccc3c2OC(C)(C)C3)no1 was read as BaF3 parental 5.1, Ba/F3 V617F tox 0.0, IEC-6 cytotox -0.6, KLF5 inh -16.0 and APP 5UTR inh 10.6.
O=C(Cn1ncc(Cl)c(Cl)c1=O)N1CCN(S(=O)(=O)c2ccc3ccccc3c2)CC1 was read as BaF3 parental 2.4, Ba/F3 V617F tox 1.3, IEC-6 cytotox 10.0, KLF5 inh -10.4 and APP 5UTR inh 94.0*.
O=C(COc1ccccc1Cl)N1CCN(c2ccc(F)cc2)CC1 was read as BaF3 parental 93.3*, Ba/F3 V617F tox -0.4, IEC-6 cytotox -0.9, KLF5 inh -11.0 and APP 5UTR inh -12.0.
